FLuc modulator – counter-screen for miR-21 project: firefly luciferase inhibitors or activators; purified FLuc, Km substrates, luminescence inhibition; P08659; hit rate 6.9% among 360,000; Potency, µM (top dose mostly 57.5 µM), inactives show at the top dose activity change, negative = inhibition, usual class: inhibitors; AID 588342;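 also: plate controls were vehicle for no effect and reference inhibitor for full effect; nearly all actives have a fitted effect of over 55% in size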
Target sequence (P08659 whole entry, looked up): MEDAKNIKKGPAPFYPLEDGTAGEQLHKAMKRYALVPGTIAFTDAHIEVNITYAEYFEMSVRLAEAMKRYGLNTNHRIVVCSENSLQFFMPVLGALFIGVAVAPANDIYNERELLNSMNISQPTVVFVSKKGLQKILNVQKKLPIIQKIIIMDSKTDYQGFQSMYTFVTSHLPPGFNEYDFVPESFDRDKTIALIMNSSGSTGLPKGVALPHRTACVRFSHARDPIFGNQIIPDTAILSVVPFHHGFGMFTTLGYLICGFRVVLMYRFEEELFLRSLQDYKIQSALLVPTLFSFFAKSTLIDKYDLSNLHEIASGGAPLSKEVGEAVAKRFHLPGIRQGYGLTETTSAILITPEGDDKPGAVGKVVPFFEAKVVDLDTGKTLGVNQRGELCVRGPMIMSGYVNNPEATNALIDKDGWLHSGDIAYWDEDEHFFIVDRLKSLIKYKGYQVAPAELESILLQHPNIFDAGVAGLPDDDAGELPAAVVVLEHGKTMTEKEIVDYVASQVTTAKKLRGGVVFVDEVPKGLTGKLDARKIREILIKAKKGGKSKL
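Purified P. pyralis luciferase, 10 nM final, with Km-level 10 uM D-luciferin and 10 uM ATP in 50 mM Tris acetate pH 7.5, 10 mM Mg acetate, 0.01% Tween-20, 0.05% BSA; 6-point qHTS titration about 60 µM downward; luminescence read.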
ELG1 genotox – genotoxicity induction in ELG1-luciferase HEK293T cells; hit rate 1.3% among 330,000; HEK293T ELG1-luciferase reporter, luminescence, 16 h; AID 504466; Potency, µM (top dose mostly 46 µM), inactives show at the top dose activity change, positive = activation, hits mostly activators; also: % of control where 0% means no effect; nearly all actives have a fitted effect of over 60% in size
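Luminescence read-out: rising ELG1-luciferase signal, reflecting elevated ELG1 protein under genetic stress, flags genotoxic compounds. Cells were treated for 16 hr at 37 °C before ONE-Glo detection.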
NPC1 promoter act – NPC1 promoter activation; Potency, µM (series often up to 9.22 µM), for the others: at the highest dose activation, usual class: activators; Huh7 NPC1 promoter luciferase reporter, 24 h; hit rate 2.4% among 320,000; AID 485313; also: % of control where 0% means no effect; nearly all actives have a fitted effect of over 60% in size
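Quantitative HTS used a cell-based reporter: Huh7 cells stably bearing the NPC1 promoter upstream of luciferase were treated with compounds for 24 h, and promoter activation was read as luminescence.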
SMN2 splice up – SMN2 splice variant enhancement. hit rate 2.8% among 210,000. HEK293 SMN2-luciferase splicing reporter, luminescence, 30-36 h. Potency, µM (top dose mostly 46.1 µM), without a hit: at the top dose activity change, positive = activation, most hits filed as activators. AID 1458; also: % of control where 0% means no effect; nearly all actives have a fitted effect of over 55% in size
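HEK293 cells carry an SMN2 minigene-luciferase reporter in which exon 7 inclusion puts luciferase in frame. Cells were seeded at 2000 cells/well, attached for 10-12 hours, then exposed to compounds for 30-36 hours at 37C before ONE-Glo luminescence.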
Rab9 promoter act – Rab9 promoter activation; Huh7 Rab9 promoter-luciferase reporter, luminescence, 24 h; Potency, µM (series often up to 9.22 µM), for the others: at the highest dose activation, negative = inhibition, hits mostly activators; hit rate 2.8% among 320,000; also: % of control where 0% means no effect; nearly all actives have a fitted effect of over 60% in size
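Measured in stably transfected Huh7 cells bearing a Rab9 promoter–luciferase construct: 24 h compound treatment at 37 °C, followed by luminescence detection.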
Starred values were filed as active, the others as inactive; [ ] = remark or other dose. A selection: hits, their analogues and other compounds. The true share with any hit is near 7.5%. Calls follow the shape of the dose curve; as a rule, active = well fitted curve in the direction sought with a large enough effect; inconclusive = small, poorly fitted or top-dose-only effect, or another doubt; inactive = no such curve, though single readings can be large; an effect the other way counts as inactive or inconclusive. Potency is read from the fitted curve at half-maximal effect.

How did Cc1ccc(NC(=O)CN(C)S(=O)(=O)c2cccs2)c(Br)c1 do in these assays?
FLuc modulator: 24µM*; ELG1 genotox: 11%; NPC1 promoter act: 3%; Rab9 promoter act: 14%

How did COC(=O)C1=CN(c2cc(C)cc(C)c2)C=C(C(=O)OC)C1c1ccc(OC)c(O)c1 do in these assays?
FLuc modulator: inconclusive; ELG1 genotox: 5%; NPC1 promoter act: -1%; Rab9 promoter act: -2%

What do the screens show for `Cc1nc(NC(=O)c2ccc(F)cc2)sc1C(=O)Nc1ccc2c(c1)CCC2`?
FLuc modulator: 13µM*; ELG1 genotox: 7%; NPC1 promoter act: 0%; SMN2 splice up: inconclusive; Rab9 promoter act: 5%

Results for N#C/C(=C\c1ccc(OC(=O)c2ccc(Cl)s2)cc1)c1nc2ccccc2[nH]1 ?
FLuc modulator: -2%; ELG1 genotox: inconclusive; NPC1 promoter act: 21%; SMN2 splice up: 18µM*; Rab9 promoter act: inconclusive

How did CCOC(=O)c1ccc(CSc2ncn[nH]2)o1 do in these assays?
FLuc modulator: 1%; ELG1 genotox: 6%; NPC1 promoter act: -2%; SMN2 splice up: -4%; Rab9 promoter act: 0%

What do the screens show for `NC(=O)CSc1ncc2c(n1)-c1ccccc1N(Cc1ccc(Cl)cc1)S2(=O)=O`?
FLuc modulator: 2%

What do the screens show for `CC(OC(=O)c1cccc(S(=O)(=O)N2CCCCC2)c1)C(=O)NC1CCCCC1C` (stereo not given)?
FLuc modulator: 2%; ELG1 genotox: -3%; NPC1 promoter act: 4%; Rab9 promoter act: 0%

Results for Cc1ccc(N2NC3(CCN(C(N)=O)CC3)NC2=O)cc1 ?
FLuc modulator: -1%; ELG1 genotox: 7%; NPC1 promoter act: 3%; SMN2 splice up: -2%; Rab9 promoter act: -3%

What do the screens show for `COc1ccc(C(=O)NCc2ccc(-c3nc4ccccc4s3)cc2)cc1`?
FLuc modulator: 2.4µM*; ELG1 genotox: -1%; NPC1 promoter act: 24%; SMN2 splice up: -6%; Rab9 promoter act: 22%

Results for COc1ccc(-c2cc(C(=O)OCc3ccccn3)c3ccccc3n2)cc1 ?
FLuc modulator: 6.7µM*; ELG1 genotox: -3%; NPC1 promoter act: 11%; Rab9 promoter act: 16%

How did CC(C)CNC(=S)N1CCN(c2nc(-c3ccc(Cl)cc3)cs2)CC1 do in these assays?
FLuc modulator: -3%; ELG1 genotox: -7%; NPC1 promoter act: -9%; Rab9 promoter act: -1%

Results for Cn1c(-c2ccc3ccccc3n2)nc2cnccc21 ?
FLuc modulator: 8.5µM*; ELG1 genotox: inconclusive; NPC1 promoter act: 4µM*; SMN2 splice up: 99%; Rab9 promoter act: 2.2µM*

How did CCCCC(=O)Nc1cc(-c2nc3ccccc3o2)ccc1OC do in these assays?
FLuc modulator: -11%; SMN2 splice up: 7%

What do the screens show for `CCn1c(=O)n(-c2cccc(Cl)c2)c(=O)c2sc3ccccc3c21`?
FLuc modulator: 0%; SMN2 splice up: 10%

What do the screens show for `COc1cccc2c1cc1c(=O)n(CC(=O)N3CCN(c4cc(Cl)ccc4C)CC3)nc(C)n12`?
FLuc modulator: 0%; SMN2 splice up: -4%

What do the screens show for `Cc1ccc(/C=C2\Oc3cc(OC(=O)N4CCOCC4)ccc3C2=O)cc1`?
FLuc modulator: 2.1µM*; ELG1 genotox: -2%; NPC1 promoter act: 8%; SMN2 splice up: -17%; Rab9 promoter act: 14%

How did O=C(O)c1ccccc1NS(=O)(=O)c1ccc(NNC(=S)Nc2ccc(OC(F)F)cc2)c([N+](=O)[O-])c1 do in these assays?
FLuc modulator: 19µM*; ELG1 genotox: 0%; NPC1 promoter act: -3%; SMN2 splice up: -24%; Rab9 promoter act: -3%

How did Clc1ccc2nc(-c3ccc(N4CCOCC4)cc3)c(Nc3ccccc3)n2c1 do in these assays?
FLuc modulator: inconclusive; SMN2 splice up: 2%

How did CC(=O)c1ccc(NC(=S)NC(=O)/C=C/c2ccco2)cc1 do in these assays?
FLuc modulator: -13%; ELG1 genotox: 11%; NPC1 promoter act: 25%; Rab9 promoter act: 29%

How did O=C1C2C3C=CC(C3)C2C(=O)N1CN(Cc1ccccc1)CN1C(=O)C2C3C=CC(C3)C2C1=O (stereo not given) do in these assays?
FLuc modulator: 0%; ELG1 genotox: -2%; NPC1 promoter act: -1%; SMN2 splice up: -16%; Rab9 promoter act: 6%
